From PubChem BioAssay AID1259423 (Fisher Drug Discovery Resource Center, 2018) come the findings set out here.

“And” between values parts separate entries of the source, which are not always exact repeats. Identical values can stand only once. Screen size: about 270,000 compounds; about 410 (0.15%) were called active. No stated cut-off is given here; in the data, active means activation above about 40%; inactive means the rest, inconclusive results apart. What follows is part of a selection rich in actives, with near analogues and random picks from the rest. A structure can be active in one record and inactive in another.

This assay has as its system Aedes aegypti neuropeptide Y-like receptor 7 (NPYLR7). Kind of assay: agonists of mosquito NPYLR7 receptor, primary screen, cell-based, Aedes aegypti, calcium fluorescence, mosquito biting behavior (AID 1259423).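 Further: 0% = vehicle and 100% = reference agonist at the receptor.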 As to conditions: HEK293T NPYLR7/Galpha15, GCaMP6s calcium fluorescence, at 10 µM, stronger effect = higher value.
Where [1] appears, read: measured here: Max-Min RFU normalised activation.

For `CN1CC2(CCCN(C(=O)c3cccc(Cn4cccn4)c3)CC2)OC1=O` (stereo unspecified), the activation was 33.4% (inactive). Moreover, the activation under setting [1] is 15.5%.

Turning to `COc1ccc(CC2c3cc(OC)c(OC)cc3CC[N+]2(C)CCC(=O)OCCCCCOC(=O)CC[N+]2(C)CCc3cc(OC)c(OC)cc3C2Cc2ccc(OC)c(OC)c2)cc1OC` (stereo unspecified), the activation is 41.9% (inactive) and -3.83% (inactive) and 69.2% (active). In addition, the activation under setting [1] was 33.2% and 2.45% and 52.5%.

Turning to `Cc1c(C(=O)N2CCCCC2CCc2ccc(O)cc2)oc2c(F)cccc12` (stereo unspecified), the activation is -1.59% (inactive). Under setting [1], the activation was -5.83%.

With `CCOC(=O)Nc1cc(=O)c2cc(C)ccc2o1`, the activation is 0.463% (inactive). Moreover, the activation under setting [1] amounted to -6.18%.

In the case of `CCCCNC(=O)c1c(C)c(C(=O)OCC)n(C)c1C`, the activation is -1.79% (inactive). Moreover, under setting [1], the activation amounted to 26.8%.

In the case of `CC(C)COCC(O)CN(Cc1cccn1C)CC1CCCO1` (stereo unspecified), the activation is 43.6% (active). Moreover, the activation under setting [1] is 42.4%.

For the compound `C/C=C/c1cc(C(=O)N2CCN(CCO)CC2)cc(OC)c1OC`, the activation was 2.68% (inactive). Further, under setting [1], the activation is 0.348%.

Take `COc1cc2c(cc1O)[C@@H](Cc1ccc(O)cc1)[N+](C)(C)CC2`: the activation was 5.5% (inactive). The activation under setting [1] is -4.18%.

As for `Cc1nc2ccccc2c(=O)n1N=Cc1ccc(OCc2ccccc2)cc1`, the activation was -6.32% (inactive). The activation under setting [1] stood at -12.4%.

For the compound `O=S(=O)(Nc1ccccc1OC(F)F)c1ccccc1F`, the activation was -1.67% (inactive). The activation under setting [1] was -2.18%.

For the compound `CC(=O)N1CCN(C(=O)COc2c(C)cc(Br)cc2Cl)CC1`, the activation is 2.73% (inactive). The activation under setting [1] turned out to be 1.6%.

On to `O=C(O)c1[nH]ncc1CN1CCc2onc(-c3ccc(C(F)(F)F)cc3)c2C1`, for which the activation was 78.5% (active). Under setting [1], the activation amounted to 41.2%.

Consider `NC(=O)CN1C(=O)COc2ccccc21`, for which the activation was -19.8% (inactive). In addition, the activation under setting [1] was -26.8%.

For the compound `O=C(NC1C=CS(=O)(=O)C1)c1cccc2ccnn12` (stereo unspecified), the activation was 22.3% (inactive). The activation under setting [1] is 9.91%.

As to `COCCCN1COc2ccc3c(c2C1)O/C(=C\c1cccc(OC)c1OC)C3=O`, the activation is 26.3% (inactive). Besides, under setting [1], the activation was 20.7%.

For the compound `CC(C)CNC(=O)c1ccc2c(=O)n(Cc3ccccc3)c3nn(CC(N)=O)c(=O)n3c2c1`, the activation was 2.33% (inactive). Moreover, under setting [1], the activation amounted to -0.424%.

Consider `CC(C)c1ccc(C2CC(c3ccccc3)=Nc3ncnn32)cc1` (stereo unspecified), for which the activation was 4.24% (inactive). Besides, the activation under setting [1] came to 2.65%.

For the compound `CC(=O)Oc1ccc(Cn2c(C)c(C(=O)NCc3ccc(C#N)cc3)sc2=O)cc1`, the activation is 53.2% (active). For the same compound, the activation under setting [1] stood at 43.3%.

Turning to `Cc1nn(-c2ccc(F)cc2F)c(C)c1CCC(=O)N1Cc2cccc3cccc(c23)C1`, the activation was 4.97% (inactive). Moreover, the activation under setting [1] is 3.44%.

For the compound `O=C(CNCCN1CCOCC1)N(Cc1ccccc1)Cc1cccs1`, the activation is -7.58% (inactive). Also, the activation under setting [1] is -12.6%.

On to `CC1(C)SC2C(NC(=O)COc3ccccc3)C(=O)N2C1C(=O)O` (stereo unspecified), for which the activation was -1.02% (inactive). The activation under setting [1] was -6.97%.

On to `CCCN(C(=O)Cn1nc(C)c2ccccc2c1=O)[C@@H]1CCCC[C@H]1O`, for which the activation was 0.206% (inactive). Besides, the activation under setting [1] was found to be -0.142%.

In the case of `COCc1c(Br)c(C)nc(OCC(=O)N/N=C\c2cc(Br)c(OCc3ccc(Cl)cc3)c(OC)c2)c1C#N`, the activation was 25.2% (inactive). For the same compound, the activation under setting [1] worked out at 27.7%.

As to `COc1cc(OC)c(OC)cc1/C=C1/SC(=S)NC1=O`, the activation was -3.39% (inactive). The activation under setting [1] was -7.58%.

Regarding `Cc1ccccc1-c1noc(CN2CCN(C(=O)c3cc(C4CC4)[nH]n3)CC2)n1`, the activation was 0.903% (inactive). Further, under setting [1], the activation stood at 0.506%.

On to `COCCN(CC(=O)N1CCc2sccc2C1c1ccccc1)C(=O)COCc1ccccc1` (stereo unspecified), for which the activation was 1.27% (inactive). In addition, the activation under setting [1] stood at 4.39%.

`COc1ccc(-c2nc(NC(=O)C3CCCC3)sc2C)cc1`: the activation was -2.08% (inactive). Further, the activation under setting [1] came out at 2.65%.

In the case of `O=C(c1ccc(-n2cnnn2)cc1)N1CCCC(N2CCCC2)C1` (stereo unspecified), the activation was 6.38% (inactive). In addition, the activation under setting [1] was 2.39%.

In the case of `COc1ccc(C(=O)C=Cc2ccc(F)c(F)c2)cc1F`, the activation was 2.38% (inactive). For the same compound, the activation under setting [1] worked out at -4.33%.

`C/C=C\COC1CCCN(C(=O)COc2ccc(Cl)cc2)C1` (stereo unspecified): the activation was -4.16% (inactive). The activation under setting [1] came out at -5.2%.

Take `CCc1cccc2sc(N(Cc3ccccn3)C(=O)c3cccc(S(=O)(=O)CC)c3)nc12`: the activation was 1.88% (inactive). Besides, the activation under setting [1] was -3.52%.

As to `O=C(Nc1cccc(Cl)c1)c1cn(CC2CCCO2)cc2c(=O)n(-c3ccccc3)nc1-2` (stereo unspecified), the activation was 6.66% (inactive). Moreover, the activation under setting [1] was 6.45%.

For the compound `COc1ccccc1CNC1CC2CCC1(C)C2(C)C` (stereo unspecified), the activation is 7.42% (inactive). In addition, the activation under setting [1] was found to be 2.21%.

Consider `COc1ccc(C(=O)Nc2cc(C(F)(F)F)ccc2Cl)cc1[N+](=O)[O-]`, for which the activation is 1.83% (inactive). For the same compound, the activation under setting [1] worked out at 0.579%.

Regarding `O=C(O)c1[nH]ncc1CN1CCCC(c2[nH]ncc2Cc2ccccc2)C1` (stereo unspecified), the activation is 2.78% (inactive). Moreover, under setting [1], the activation was 3.74%.

Consider `CCOC(=O)OC(C)OC(=O)C1N2C(=O)C(NC(=O)[C@H](N)c3ccccc3)C2SC1(C)C` (stereo partly specified), for which the activation was -11.5% (inactive). Moreover, the activation under setting [1] is -16.7%.

On to `O=C1NC(c2ccc3c(c2)OCO3)C(C(=O)c2ccccc2)C(O)(C(F)(F)F)N1` (stereo unspecified), for which the activation is 42.8% (active). Further, the activation under setting [1] worked out at 72%.

As to `CN(Cc1cc(-c2ccncc2)no1)Cc1cn[nH]c1-c1cccc(F)c1`, the activation is 1.92% (inactive). Besides, under setting [1], the activation worked out at 4.35%.

As for `C/C(=N/Nc1nc2c(s1)CCCC2)c1ccc(Cl)cc1`, the activation was 0.513% (inactive). Also, under setting [1], the activation was determined as 5.88%.

As for `Cc1cccc(C(=O)O/N=C\c2ccc(Br)cc2)c1`, the activation was 0.973% (inactive). In addition, the activation under setting [1] was 3.02%.

As to `O=C1NC(c2ccc(Cl)cc2)C(C(=O)c2ccccc2)C(O)(C(F)(F)F)N1` (stereo unspecified), the activation is -3.23% (inactive). Further, the activation under setting [1] was -4.42%.

On to `O=c1c2ccccc2sn1CN1CCN(c2ccc(C(F)(F)F)cn2)CC1`, for which the activation was 10.9% (inactive). For the same compound, the activation under setting [1] is 3.72%.

With `Cc1csc(N(C)C(=O)c2cc(N3CCNC3=O)ccc2F)n1`, the activation was -7.45% (inactive). Moreover, the activation under setting [1] was -7.61%.

Take `COc1cccc(CN(CC(O)COCC(C)C)CC2CCCO2)c1` (stereo unspecified): the activation is 23.7% (inactive). Further, the activation under setting [1] was 17.6%.

Turning to `Cc1nc(N)sc1C(=O)N/N=C1\CCn2cccc21`, the activation was 4.89% (inactive). Further, the activation under setting [1] was 3.57%.

On to `NC(=O)[C@@H]1CN2CCN(C(=O)c3ccco3)C[C@@H]2[C@H]1c1ccccc1`, for which the activation was 2.73% (inactive). Also, under setting [1], the activation was 0.0894%.

Turning to `CC(=O)N1CCC(C(=O)N2CCCC(C(=O)c3ccc(C(F)(F)F)cc3)C2)CC1` (stereo unspecified), the activation is 0.616% (inactive). Moreover, under setting [1], the activation was -1.09%.

`COc1cc(/C=C2/C(=O)N(c3ccc(Cl)c(Cl)c3)N=C2C)cc(Br)c1O`: the activation was -1.16% (inactive). The activation under setting [1] is 5.59%.
